In PubChem BioAssay (NCI):
This is part of a sample that, as a whole, favours compounds with a hit. Of some 83,000 tested, about 20% had one in any assay.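 Assay: single dose, 48 h. Readout: percent growth (0 = no net growth; negative = cell death). Active: <10.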 The source made the active and inactive calls.

Assays:
Experiment in all cases: NCI-60 one-dose screen, 48 h (100 = growth as untreated, 0 = no growth, -100 = all killed)
Conditions in all cases: 10 µM unless noted
NCI-H23 lung = test system: NCI-H23 lung
NCI-H226 lung = test system: NCI-H226 lung
NCI-H322M lung = test system: NCI-H322M lung
HOP-62 NSCLC = test system: HOP-62 NSCLC
NCI-H460 lung = test system: NCI-H460 lung
HOP-92 NSCLC = test system: HOP-92 NSCLC
NCI-H522 lung = test system: NCI-H522 lung
A549/ATCC NSCLC = test system: A549/ATCC NSCLC
786-0 renal = test system: 786-0 renal
COLO 205 colon = test system: COLO 205 colon
DU-145 prostate = test system: DU-145 prostate
K-562 leukemia = test system: K-562 leukemia
MALME-3M melanoma = test system: MALME-3M melanoma
MDA-MB-231 breast = test system: MDA-MB-231 breast
RXF 393 renal = test system: RXF 393 renal
SF-268 CNS = test system: SF-268 CNS
SF-295 CNS = test system: SF-295 CNS
SF-539 CNS = test system: SF-539 CNS
UACC-257 melanoma = test system: UACC-257 melanoma
M14 melanoma = test system: M14 melanoma

Measured: growth

Cn1c(=O)c2c(nc(NC3=NS(=O)(=O)c4ccccc43)n2CC(=O)N2CCc3ccccc32)n(C)c1=O
inactive: NCI-H23 lung 87.2% | NCI-H226 lung 98.8% | NCI-H322M lung 100% | HOP-62 NSCLC 94.4% | NCI-H460 lung 100% | HOP-92 NSCLC 109% | NCI-H522 lung 97.5% | A549/ATCC NSCLC 99.3% | 786-0 renal 97.3% | COLO 205 colon 101% | DU-145 prostate 106% | K-562 leukemia 114% | MALME-3M melanoma 103% | MDA-MB-231 breast 94.3% | RXF 393 renal 92.7% | SF-268 CNS 97.5% | SF-295 CNS 105% | SF-539 CNS 98.1% | UACC-257 melanoma 94.9% | M14 melanoma 89.1%

NC(=O)CCC(C(=O)O)N1C(=O)c2ccc(O)cc2C1=O (stereo not drawn)
inactive: NCI-H23 lung 118% | NCI-H226 lung 107% | NCI-H322M lung 112% | HOP-62 NSCLC 113% | NCI-H460 lung 109% | HOP-92 NSCLC 93.2% | NCI-H522 lung 102% | A549/ATCC NSCLC 122% | 786-0 renal 111% | COLO 205 colon 119% | DU-145 prostate 118% | K-562 leukemia 72.2% | MALME-3M melanoma 157% | MDA-MB-231 breast 113% | RXF 393 renal 115% | SF-268 CNS 111% | SF-295 CNS 91.7% | SF-539 CNS 106% | UACC-257 melanoma 107% | M14 melanoma 108%

CCCCNc1ccc(C#N)c(OCCN(CC)CC)c1
inactive: NCI-H23 lung 92.8% | NCI-H226 lung 88% | NCI-H322M lung 100% | HOP-62 NSCLC 101% | NCI-H460 lung 104% | HOP-92 NSCLC 94.4% | NCI-H522 lung 92.8% | A549/ATCC NSCLC 101% | 786-0 renal 112% | COLO 205 colon 100% | DU-145 prostate 113% | K-562 leukemia 86% | MALME-3M melanoma 109% | MDA-MB-231 breast 99.3% | RXF 393 renal 103% | SF-268 CNS 103% | SF-295 CNS 107% | SF-539 CNS 111% | UACC-257 melanoma 114% | M14 melanoma 104%

O=C(Cn1cc(CN2C(=O)c3ccccc3S2(=O)=O)nn1)Nc1nc2ccccc2s1
inactive: NCI-H23 lung 103% | NCI-H226 lung 105% | NCI-H322M lung 98.2% | HOP-62 NSCLC 89.5% | NCI-H460 lung 105% | HOP-92 NSCLC 100% | NCI-H522 lung 84.2% | A549/ATCC NSCLC 90.6% | 786-0 renal 101% | COLO 205 colon 104% | DU-145 prostate 108% | K-562 leukemia 101% | MALME-3M melanoma 95% | MDA-MB-231 breast 108% | RXF 393 renal 117% | SF-268 CNS 97.3% | SF-295 CNS 101% | SF-539 CNS 98.4% | UACC-257 melanoma 101% | M14 melanoma 103%

COc1ccc(C(=O)Nc2ncc(Cc3cccc(Cl)c3)s2)cc1OC
active: HOP-62 NSCLC 4.67% | NCI-H522 lung -11% | COLO 205 colon 1.48% | RXF 393 renal -7.25% | SF-295 CNS 6.3% | SF-539 CNS -12.3% | M14 melanoma 8.45%
inactive: NCI-H23 lung 46.8% | NCI-H226 lung 42.2% | NCI-H322M lung 39.6% | NCI-H460 lung 13.7% | HOP-92 NSCLC 54.6% | A549/ATCC NSCLC 34% | 786-0 renal 26.9% | DU-145 prostate 30.5% | K-562 leukemia 11.6% | MALME-3M melanoma 47.6% | MDA-MB-231 breast 39.1% | SF-268 CNS 50.8% | UACC-257 melanoma 23.1%

O=C1/C(=C/c2ccc(Cl)c(Cl)c2)CN(C(=O)C(Cl)Cl)C/C1=C\c1ccc(Cl)c(Cl)c1
active: NCI-H23 lung -66.3% | NCI-H226 lung -31.2% | NCI-H322M lung -22.8% | HOP-62 NSCLC -21.8% | NCI-H460 lung -55.8% | HOP-92 NSCLC -53% | NCI-H522 lung -35.1% | A549/ATCC NSCLC 7.18% | 786-0 renal -90.7% | COLO 205 colon -47.1% | DU-145 prostate -76.1% | K-562 leukemia 0.245% | MALME-3M melanoma -57.6% | MDA-MB-231 breast -34.2% | RXF 393 renal -80% | SF-268 CNS -64.7% | SF-295 CNS -79.7% | SF-539 CNS -93.2% | UACC-257 melanoma -11.4% | M14 melanoma -66.9%

C=CCn1c(SCC(=O)Nc2ccc(C(=O)/C=C/c3ccc(Cl)cc3)cc2)nnc1-c1cc(-c2ccc(S(N)(=O)=O)cc2)nc2ccccc12
inactive: NCI-H23 lung 99.3% | NCI-H226 lung 89.6% | NCI-H322M lung 99.7% | HOP-62 NSCLC 91.8% | NCI-H460 lung 103% | HOP-92 NSCLC 91.4% | NCI-H522 lung 98.3% | A549/ATCC NSCLC 92.6% | 786-0 renal 83.1% | COLO 205 colon 103% | DU-145 prostate 104% | K-562 leukemia 71.1% | MALME-3M melanoma 93.3% | MDA-MB-231 breast 90% | RXF 393 renal 80.2% | SF-268 CNS 74.8% | SF-295 CNS 97.5% | SF-539 CNS 87% | UACC-257 melanoma 99.8% | M14 melanoma 92.2%

C=CC(=O)NCc1ccc(Nc2nccc(-c3ccc(N4CCCC4)c(C#N)c3)n2)cc1
inactive: NCI-H23 lung 49.7% | NCI-H226 lung 39.9% | NCI-H322M lung 41% | HOP-62 NSCLC 17.1% | NCI-H460 lung 23.3% | HOP-92 NSCLC 36.8% | NCI-H522 lung 19.2% | A549/ATCC NSCLC 19.2% | 786-0 renal 17.6% | COLO 205 colon 31.4% | DU-145 prostate 46.3% | K-562 leukemia 21% | MALME-3M melanoma 44.9% | MDA-MB-231 breast 75.6% | SF-268 CNS 49.7% | SF-295 CNS 22.9% | SF-539 CNS 28% | UACC-257 melanoma 39.8% | M14 melanoma 36.1%
active: RXF 393 renal -1.91%

C[C@H](NC(=O)[C@@H](C)N)[C@H](Oc1ccc2c(cnn2-c2ccc(F)cc2)c1)c1ccc2c(c1)OCCO2
active: NCI-H460 lung 0.905% | HOP-92 NSCLC -4.6% | COLO 205 colon -3.17% | K-562 leukemia -3.32% | MALME-3M melanoma -24.7% | M14 melanoma -69.6%
inactive: NCI-H23 lung 83.7% | NCI-H226 lung 83.9% | NCI-H322M lung 75.5% | HOP-62 NSCLC 50.6% | NCI-H522 lung 24.8% | A549/ATCC NSCLC 39.3% | 786-0 renal 56.7% | DU-145 prostate 55.4% | MDA-MB-231 breast 42.5% | RXF 393 renal 62% | SF-268 CNS 42.5% | SF-295 CNS 77% | SF-539 CNS 74% | UACC-257 melanoma 63.9%

COc1ccc(-c2cn(-c3cc(OC)c(OC)c(OC)c3)c(=O)n2C(C)=O)cc1
inactive: NCI-H23 lung 94.9% | NCI-H226 lung 88.1% | NCI-H322M lung 99.6% | HOP-62 NSCLC 83.7% | NCI-H460 lung 106% | HOP-92 NSCLC 94.2% | NCI-H522 lung 73.5% | A549/ATCC NSCLC 91.8% | 786-0 renal 35.4% | COLO 205 colon 119% | DU-145 prostate 106% | K-562 leukemia 61.7% | MALME-3M melanoma 90.6% | MDA-MB-231 breast 76.7% | RXF 393 renal 109% | SF-268 CNS 107% | SF-295 CNS 78.6% | SF-539 CNS 97% | UACC-257 melanoma 82% | M14 melanoma 92.6%

C[C@@H]1CCC[C@H]1CC(N)C(=O)O (stereo partly drawn)
inactive: NCI-H23 lung 97.2% | NCI-H226 lung 101% | NCI-H322M lung 106% | HOP-62 NSCLC 107% | NCI-H460 lung 102% | HOP-92 NSCLC 98.2% | NCI-H522 lung 105% | A549/ATCC NSCLC 110% | 786-0 renal 104% | COLO 205 colon 116% | DU-145 prostate 106% | K-562 leukemia 99% | MALME-3M melanoma 149% | MDA-MB-231 breast 121% | RXF 393 renal 117% | SF-268 CNS 105% | SF-295 CNS 106% | SF-539 CNS 105% | UACC-257 melanoma 106% | M14 melanoma 98.8%

COc1ccc(C(=O)C2C(c3ccc(OC)cc3)CN(C)C23C(=O)Nc2ccccc23)cc1 (stereo not drawn)
inactive: NCI-H23 lung 86.1% | NCI-H226 lung 88% | NCI-H322M lung 103% | HOP-62 NSCLC 94.3% | NCI-H460 lung 97.7% | HOP-92 NSCLC 83% | NCI-H522 lung 76.4% | A549/ATCC NSCLC 87.9% | 786-0 renal 96% | DU-145 prostate 99% | K-562 leukemia 77.1% | MALME-3M melanoma 92.7% | MDA-MB-231 breast 93.9% | RXF 393 renal 80.8% | SF-268 CNS 89.7% | SF-295 CNS 90.6% | SF-539 CNS 104% | UACC-257 melanoma 97.5% | M14 melanoma 98.9%

COc1cc(/C=C\c2cc(/C=C\c3ccc(O)c(OC)c3)n(C(=O)COc3ccc(Cl)cc3Cl)n2)ccc1O
inactive: NCI-H23 lung 14.1% | NCI-H226 lung 26.5% | NCI-H322M lung 40.8% | HOP-62 NSCLC 11.3% | HOP-92 NSCLC 12.5% | A549/ATCC NSCLC 10.6% | 786-0 renal 13.7% | COLO 205 colon 82.4% | DU-145 prostate 16.5% | MALME-3M melanoma 12.1% | MDA-MB-231 breast 10.1% | SF-268 CNS 20.2% | SF-295 CNS 23.1% | UACC-257 melanoma 41.9%
active: NCI-H460 lung 9.28% | NCI-H522 lung -28.7% | K-562 leukemia 4.41% | RXF 393 renal -9.98% | SF-539 CNS 8.64% | M14 melanoma 4.34%

COc1ccc(/C(C)=C(/c2ccc(OCCCN(C)C)cc2)c2ccc(OC(=O)Cc3ccccc3)cc2)cc1
inactive: NCI-H23 lung 76.4% | NCI-H226 lung 91.5% | NCI-H322M lung 98.3% | HOP-62 NSCLC 83.3% | NCI-H460 lung 70.8% | HOP-92 NSCLC 50.5% | NCI-H522 lung 57.5% | A549/ATCC NSCLC 58.4% | 786-0 renal 71.6% | DU-145 prostate 94.2% | K-562 leukemia 11.9% | MALME-3M melanoma 95% | MDA-MB-231 breast 59.7% | RXF 393 renal 67.8% | SF-268 CNS 76% | SF-295 CNS 51.3% | SF-539 CNS 76.1% | UACC-257 melanoma 82.1%
active: M14 melanoma -19.6%
